We go through 7 compounds from PubChem BioAssay AID1259341 (Broad Institute, 2017).

Molecules are shown by their SMILES. Unmarked numbers belong to inactive results.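 How the source made its calls: active means activity change under -35% in any replicate well, with more than 20 beads read in that well; inactive means the rest.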

The assay deals with Caspase recruitment domain-containing protein 9 (Homo sapiens) + E3 ubiquitin-protein ligase TRIM62 (Homo sapiens) (UniProt Q9H257+Q9BVG3). As to the kind of experiment: disruptors of CARD9-TRIM62 binding, primary screen, cell lysate, HEK293FT lysates, Luminex bead ELISA (AID 1259341).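 Further: PE anti-Flag signal of Flag-CARD9 captured by myc-TRIM62 beads.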 Particulars: PE fluorescence, active compounds read low, concentration not given here. A general note: An ELISA detects its analyte on a solid surface through an enzyme-linked reagent.
Caspase recruitment domain-containing protein 9 (Homo sapiens) + E3 ubiquitin-protein ligase TRIM62 (Homo sapiens), sequence (Q9BVG3 whole entry, looked up, the tested form may be a part): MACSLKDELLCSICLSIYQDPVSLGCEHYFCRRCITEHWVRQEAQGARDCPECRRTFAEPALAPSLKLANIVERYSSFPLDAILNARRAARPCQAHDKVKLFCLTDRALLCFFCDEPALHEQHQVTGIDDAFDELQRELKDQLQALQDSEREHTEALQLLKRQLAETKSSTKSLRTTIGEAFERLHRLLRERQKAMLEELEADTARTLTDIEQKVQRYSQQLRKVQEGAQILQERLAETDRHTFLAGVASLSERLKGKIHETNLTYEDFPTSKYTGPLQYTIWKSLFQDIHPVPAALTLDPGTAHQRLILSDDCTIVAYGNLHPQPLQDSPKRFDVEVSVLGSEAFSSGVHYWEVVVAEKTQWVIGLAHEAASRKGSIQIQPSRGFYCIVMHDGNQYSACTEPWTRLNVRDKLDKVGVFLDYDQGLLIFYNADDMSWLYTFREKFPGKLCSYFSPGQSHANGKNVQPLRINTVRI
Caspase recruitment domain-containing protein 9 (Homo sapiens) + E3 ubiquitin-protein ligase TRIM62 (Homo sapiens), sequence (Q9H257 whole entry, looked up, the tested form may be a part): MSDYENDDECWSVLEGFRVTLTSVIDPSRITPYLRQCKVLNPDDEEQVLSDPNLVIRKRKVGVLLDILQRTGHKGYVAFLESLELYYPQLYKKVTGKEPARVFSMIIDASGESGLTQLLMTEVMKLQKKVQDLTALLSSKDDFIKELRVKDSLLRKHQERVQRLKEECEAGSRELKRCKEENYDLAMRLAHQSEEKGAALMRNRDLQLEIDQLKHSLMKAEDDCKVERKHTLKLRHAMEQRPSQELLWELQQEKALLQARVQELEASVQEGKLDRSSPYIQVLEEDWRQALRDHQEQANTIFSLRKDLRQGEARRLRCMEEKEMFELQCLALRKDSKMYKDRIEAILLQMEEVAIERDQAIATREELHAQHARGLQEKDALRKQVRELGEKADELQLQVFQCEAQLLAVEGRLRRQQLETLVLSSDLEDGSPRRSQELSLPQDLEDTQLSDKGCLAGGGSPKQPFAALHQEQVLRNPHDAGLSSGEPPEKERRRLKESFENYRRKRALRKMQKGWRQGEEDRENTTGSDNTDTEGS
Turning to `Cc1ccc(S(=O)(=O)Cc2ccc(C(=O)N3CCC4(CC3)OCCO4)o2)cc1`, the activity change, negative = inhibition is 1.47%.

`O=C(NCCc1ccccc1)c1cc2cccnc2n(Cc2ccccc2)c1=O`: the activity change, negative = inhibition is -0.118%. In the case of `O=C(NC1(C(F)(F)F)Oc2ccc(Cl)cc2O1)N1CCC2(CC1)OCCO2` (configuration not stated), the activity change, negative = inhibition was -0.512%. Consider `Nc1c(C(=O)NCc2ccco2)c2nc3ccccc3nc2n1CCN1CCOCC1`, for which the activity change, negative = inhibition is -14.4%.

On to `Nc1c2c(nc3ccccc13)CCN(Cc1ccccc1)C2`, for which the activity change, negative = inhibition was -1.61%. For `O=C(Nc1ccon1)c1cc2cccnc2n(Cc2ccccc2)c1=O`, the activity change, negative = inhibition is 4.61%.

Turning to `CCCCCn1c(NC(=O)c2ccco2)c(C(=O)OCC)c2nc3ccccc3nc21`, the activity change, negative = inhibition was -11.3%.
